Screening results from PubChem BioAssay.
USP1 inh: inhibitors of human USP1/UAF1 deubiquitinase. O94782. recombinant USP1/UAF1, Ub-Rhodamine cleavage fluorescence. Potency, µM (titrated, usually from 57.1 µM), actives largely listed as inhibitors. 390,000 compounds, 0.23% hits; also: nearly all actives have a fitted effect of over 60% in size
Target sequence (O94782 whole entry, looked up): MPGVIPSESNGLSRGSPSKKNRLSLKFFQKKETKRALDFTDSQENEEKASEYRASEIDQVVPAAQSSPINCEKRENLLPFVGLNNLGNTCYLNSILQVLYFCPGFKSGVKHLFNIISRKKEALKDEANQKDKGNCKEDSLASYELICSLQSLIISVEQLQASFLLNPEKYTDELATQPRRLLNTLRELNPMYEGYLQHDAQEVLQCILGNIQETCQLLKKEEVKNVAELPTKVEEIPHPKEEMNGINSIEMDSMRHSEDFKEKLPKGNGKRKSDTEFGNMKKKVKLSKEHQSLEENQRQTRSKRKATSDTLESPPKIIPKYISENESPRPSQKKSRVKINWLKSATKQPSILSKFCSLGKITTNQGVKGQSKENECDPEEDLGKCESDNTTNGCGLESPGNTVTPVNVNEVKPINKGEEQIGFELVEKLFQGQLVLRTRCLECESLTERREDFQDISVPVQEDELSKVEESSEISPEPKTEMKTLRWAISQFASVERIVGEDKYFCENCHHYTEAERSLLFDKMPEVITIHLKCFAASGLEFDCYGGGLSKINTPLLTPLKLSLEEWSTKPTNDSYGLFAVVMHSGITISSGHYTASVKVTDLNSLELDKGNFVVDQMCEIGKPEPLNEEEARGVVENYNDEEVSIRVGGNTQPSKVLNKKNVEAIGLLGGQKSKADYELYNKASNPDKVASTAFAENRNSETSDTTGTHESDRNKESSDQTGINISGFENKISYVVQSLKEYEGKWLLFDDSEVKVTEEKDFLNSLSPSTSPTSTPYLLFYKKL
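USP1/UAF1 complex (1 nM) preincubated 15 min at room temperature with compound, then Ub-Rho substrate (150 nM final) added. Kinetic fluorescence at 480/540 nm over 6 reads at 60 s intervals; 50 mM HEPES pH 7.8, 0.5 mM EDTA, 0.1 mg/ml BSA, 1 mM TCEP, 0.01% Tween-20.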
IL1B secr inh: blocks inflammasome-driven IL-1 beta release; THP-1 LPS/ATP IL-1B secretion, AlphaLISA, 16 h; hits give low values; activity change, % at 57.5 µM; 360,000 compounds, 4.7% hits; AID 743279; in the data active = activity change below about -50%; inconclusive = mostly about -30% to -49%
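THP-1 cells pretreated 1 hr with compounds (up to 57.5 uM final), then stimulated with LPS (250 ng/mL final) plus ATP (1.25 mM final); secreted IL-1B measured by AlphaLISA after 16 hr, decreased signal indicating inhibition.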
ATXN2 expr inh: reduces ATXN2 reporter expression in HEK-293 cells; HEK-293 ATXN2-luciferase reporter, luminescence, 24 h; Potency, µM (titrated, usually from 57 µM), hits mostly inhibitors; 360,000 compounds, 0.72% hits; also: nearly all actives have a fitted effect of over 55% in size
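qHTS (up to 57 uM final) was run with 24 h compound exposure of reporter cells at 37 °C. Each well was multiplexed: SteadyGlo luminescence measured ATXN2-luciferase expression after a fluorogenic Gly-Phe-AFC viability readout (25 uM final).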
USP2a block: inhibitors of human ubiquitin-specific protease USP2a | O75604 | USP2 core, Ub-CHOP2 coupled fluorogenic reporter, 485/531 | Potency, µM (doses to about 38.3 µM), usual class: inhibitors | 330,000 compounds, 0.01% hits | AID 463254
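USP2 core (10nM final) preincubated 30min RT with compound in 20mM Tris-HCl pH 8.0, 2mM CaCl2, 2mM beta-mercaptoethanol, 0.05% CHAPS; 25nM Ub-CHOP2 plus 25nM reporter substrate added, fluorescence (Ex485/Em531) read after 60min.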
ATXN viability: cell viability loss in ATXN counter-screen; S2 cells (HEK-293 line with an ATXN2-luciferase reporter) viability, CellTiter-Fluor protease fluorescence, 24 h; Potency, µM (top dose mostly 56.7 µM), actives largely listed as cytotoxic; 400,000 compounds, 0.49% hits; also: nearly all actives have a fitted effect of over 40% in size
Hits are given with their value; [ ] = remark or other dose. An excerpt weighted towards active compounds, which were near 4.8% of everything screened. Unless noted, calls follow the shape of the dose curve; as a rule, active = well fitted curve in the direction sought with a large enough effect; inconclusive = small, poorly fitted or top-dose-only effect, or another doubt; inactive = no such curve, though single readings can be large; an effect the other way counts as inactive or inconclusive.

Results for Cn1nc(C(F)(F)F)c2cc(NC(=O)OCc3ccc(C(C)(C)C)cc3)sc21 ?
USP1 inh: inactive; IL1B secr inh: -87; ATXN2 expr inh: inactive; USP2a block: inactive; ATXN viability: inactive

What do the screens show for `CC1CCc2sc(C(=O)Nc3ccc(N4CCOCC4)cc3)cc2C1` (centres undefined)?
USP1 inh: inactive; IL1B secr inh: inconclusive; ATXN2 expr inh: inactive; USP2a block: inactive; ATXN viability: inactive

Results for Cc1cc(C(=O)CN2C(=O)c3ccccc3S2(=O)=O)c(C)n1CC1CCCO1 (centres undefined) ?
USP1 inh: inactive; IL1B secr inh: inactive; ATXN2 expr inh: 0.501µM; USP2a block: inactive; ATXN viability: inconclusive

What do the screens show for `O=C(/C=C/c1ccc2ccccc2n1)N1CCN(S(=O)(=O)c2ccccc2F)CC1`?
USP1 inh: inactive; IL1B secr inh: -76; USP2a block: inactive; ATXN viability: inconclusive

What do the screens show for `O=C(N/N=C/c1ccc(N2CCOCC2)cc1)c1ccccc1OCCOc1ccccc1`?
USP1 inh: inconclusive; IL1B secr inh: -65; ATXN2 expr inh: inconclusive; USP2a block: inactive

How did CC1=C(C(=O)N(C)C)CC(CC(=O)NC2CCCCC2)C(=O)N1Cc1ccc(C(C)(C)C)cc1 (centres undefined) do in these assays?
USP1 inh: inactive; IL1B secr inh: inactive; ATXN2 expr inh: inactive; ATXN viability: inactive

How did Cc1ccc(S(=O)(=O)N2C[C@H]3n4c(=O)ccc(=O)n4C[C@H](OC(=O)NCc4ccccc4)[C@@]3(O)C2)cc1 do in these assays?
USP1 inh: inactive; IL1B secr inh: inactive; ATXN2 expr inh: inactive; ATXN viability: inconclusive

What do the screens show for `Cc1nc2ccc(S(=O)(=O)NC(C(=O)NCc3ccc(Cl)cc3)C(C)C)cc2s1` (centres undefined)?
USP1 inh: inactive; ATXN2 expr inh: inactive; ATXN viability: inactive

What do the screens show for `CCC(C)OC(=O)/C(C#N)=C/c1ccc(-c2ccc(Br)cc2)o1` (centres undefined)?
USP1 inh: inconclusive; ATXN2 expr inh: inactive; ATXN viability: inactive

What do the screens show for `O=S(=O)(c1ccccc1)N1CCN(c2nnc(-c3ccccc3)c3ccccc23)CC1`?
USP1 inh: inactive; IL1B secr inh: inactive; ATXN2 expr inh: inactive; USP2a block: inactive; ATXN viability: inactive

Results for CN1c2ccccc2Oc2nnc(N3CCN(Cc4ccccc4)CC3)cc21 ?
USP1 inh: inactive; IL1B secr inh: -96.1; ATXN2 expr inh: inactive; USP2a block: inactive; ATXN viability: inactive

What do the screens show for `CCOC(=O)COn1c(=O)c(-c2ccco2)[n+]([O-])c2ccccc21`?
USP1 inh: inactive; IL1B secr inh: -69.0; ATXN2 expr inh: inactive; USP2a block: inactive; ATXN viability: inactive

Results for CCN(CC)c1cc(C)c2cc(NC(=O)c3ccccc3F)ccc2n1 ?
USP1 inh: inactive; IL1B secr inh: -57; ATXN2 expr inh: inactive; USP2a block: inactive; ATXN viability: inconclusive

Results for COc1ccc(C2=NC(C)(C)Cc3cc(OC)c(OC)cc32)cc1 ?
USP1 inh: inactive; IL1B secr inh: inactive; USP2a block: inactive; ATXN viability: inactive

Results for CCC1C(=O)NCCN1Cc1ccc2c(c1)CN(Cc1cc(OC)ccc1OC)CCO2 (centres undefined) ?
ATXN viability: inactive

What do the screens show for `CCC(=O)OCC(=O)N=c1sccn1Cc1ccccc1Cl`?
USP1 inh: inactive; IL1B secr inh: inactive; ATXN2 expr inh: inactive; USP2a block: inactive; ATXN viability: inactive

Results for Cc1nc(N2CCC3(CC2)OCCO3)c2nnn(Cc3ccccc3F)c2n1 ?
USP1 inh: inactive; IL1B secr inh: -60; ATXN2 expr inh: inactive; USP2a block: inactive; ATXN viability: inactive

How did Cc1ccc(C(C)C)c(OCC(O)CN2CCc3ccccc3C2)c1 (centres undefined) do in these assays?
USP1 inh: inactive; IL1B secr inh: -101.0; ATXN2 expr inh: inconclusive; USP2a block: inactive; ATXN viability: inconclusive

What do the screens show for `Cn1[nH]c2c(c1=O)[C@H](c1ccc(F)cc1)O[C@H](CCc1ccccc1)C2`?
IL1B secr inh: inactive; ATXN2 expr inh: inactive; ATXN viability: inactive

What do the screens show for `CC1(c2ccc(OC(F)F)cc2)NC(=O)N(CC(=O)Nc2ccc(N3CCCCC3)cc2)C1=O` (centres undefined)?
USP1 inh: inactive; IL1B secr inh: inactive; ATXN2 expr inh: inactive; USP2a block: inactive; ATXN viability: inactive

Results for CCN1CCN(CCNC(=O)c2ccc(/C=C3/Sc4ccccc4N(Cc4cccc(Cl)c4)C3=O)cc2)CC1 ?
USP1 inh: inactive; IL1B secr inh: -99; ATXN2 expr inh: 25µM; USP2a block: inactive; ATXN viability: 28µM

How did CC(C)N1CCc2c(sc(NC(=O)c3ccc4ccccc4c3)c2C(N)=O)C1 do in these assays?
USP1 inh: inconclusive; IL1B secr inh: -84.4; ATXN2 expr inh: inactive; USP2a block: inactive; ATXN viability: inactive

What do the screens show for `COCCCNC(=O)c1c(N)n(-c2ccc(S(N)(=O)=O)cc2)c2nc3ccccc3nc12`?
USP1 inh: inactive; IL1B secr inh: inactive; ATXN2 expr inh: inactive; USP2a block: inactive; ATXN viability: inconclusive

How did CCN(CC)c1ccc(N=Nc2nn(C)c(C)c2[N+](=O)[O-])cc1 do in these assays?
USP1 inh: inactive; IL1B secr inh: inactive; ATXN2 expr inh: inactive; USP2a block: inactive; ATXN viability: 13µM

How did CSc1cccc(NC(=O)CCCOc2cc(=O)n(C)c3ccccc23)c1 do in these assays?
IL1B secr inh: inactive; ATXN2 expr inh: inactive; ATXN viability: inactive

Results for Cc1cc(C)c2sc(NC(=O)C3CC3)nc2c1 ?
USP1 inh: inactive; IL1B secr inh: inactive; ATXN2 expr inh: inactive; USP2a block: inactive; ATXN viability: inactive

Results for Cc1nn(C)c(C)c1/C=C/C(=O)c1ccc(Cl)cc1Cl ?
USP1 inh: inconclusive; IL1B secr inh: -67.7; ATXN2 expr inh: inactive; USP2a block: inactive; ATXN viability: inactive

How did CCOC(=O)c1c(C)oc2c1c(C=NCc1ccccn1)c(O)c1ccccc12 do in these assays?
USP1 inh: inconclusive; IL1B secr inh: -94; ATXN2 expr inh: inconclusive; USP2a block: inactive; ATXN viability: inconclusive

What do the screens show for `NCC(O)(c1ccc(Cl)cc1)c1ccc(Cl)cc1`?
USP1 inh: inactive; IL1B secr inh: -56; USP2a block: inactive; ATXN viability: inconclusive

What do the screens show for `CCC(=O)NCc1cc(-c2nn(C)c(=O)c3ccccc23)ccc1C`?
USP1 inh: inactive; IL1B secr inh: inactive; ATXN2 expr inh: inactive; USP2a block: inactive; ATXN viability: inactive

Results for Cc1cc(C=C2C(=O)c3ccccc3C2=O)c(C)n1-c1cccc(C(=O)O)c1 ?
USP1 inh: inactive; IL1B secr inh: inactive; USP2a block: inactive; ATXN viability: inconclusive

How did CCc1ccccc1N1CC(c2nc3ccccc3n2CCC2CCCCC2)CC1=O (centres undefined) do in these assays?
USP1 inh: inactive; ATXN2 expr inh: inconclusive; ATXN viability: 28µM

What do the screens show for `NC(=O)[C@@H]1CCCN1C(=O)CC1(c2cccc(F)c2)CC(=O)N(C2CCCC2)C1=O` (some centres undefined)?
ATXN viability: inactive

How did COc1cc(C(=O)NCC(=O)N/N=C/c2ccc(-c3cccc([N+](=O)[O-])c3)o2)cc(OC)c1OC do in these assays?
USP1 inh: inactive; IL1B secr inh: -85; ATXN2 expr inh: inactive; USP2a block: inactive; ATXN viability: inactive
